The molecules below were run on Proto-oncogene tyrosine-protein kinase receptor Ret (Homo sapiens), P07949 [V804L]. Conditions: at 0.1 µM.
Sequence of Proto-oncogene tyrosine-protein kinase receptor Ret (Homo sapiens), P07949 [V804L] (P07949 whole entry V804L): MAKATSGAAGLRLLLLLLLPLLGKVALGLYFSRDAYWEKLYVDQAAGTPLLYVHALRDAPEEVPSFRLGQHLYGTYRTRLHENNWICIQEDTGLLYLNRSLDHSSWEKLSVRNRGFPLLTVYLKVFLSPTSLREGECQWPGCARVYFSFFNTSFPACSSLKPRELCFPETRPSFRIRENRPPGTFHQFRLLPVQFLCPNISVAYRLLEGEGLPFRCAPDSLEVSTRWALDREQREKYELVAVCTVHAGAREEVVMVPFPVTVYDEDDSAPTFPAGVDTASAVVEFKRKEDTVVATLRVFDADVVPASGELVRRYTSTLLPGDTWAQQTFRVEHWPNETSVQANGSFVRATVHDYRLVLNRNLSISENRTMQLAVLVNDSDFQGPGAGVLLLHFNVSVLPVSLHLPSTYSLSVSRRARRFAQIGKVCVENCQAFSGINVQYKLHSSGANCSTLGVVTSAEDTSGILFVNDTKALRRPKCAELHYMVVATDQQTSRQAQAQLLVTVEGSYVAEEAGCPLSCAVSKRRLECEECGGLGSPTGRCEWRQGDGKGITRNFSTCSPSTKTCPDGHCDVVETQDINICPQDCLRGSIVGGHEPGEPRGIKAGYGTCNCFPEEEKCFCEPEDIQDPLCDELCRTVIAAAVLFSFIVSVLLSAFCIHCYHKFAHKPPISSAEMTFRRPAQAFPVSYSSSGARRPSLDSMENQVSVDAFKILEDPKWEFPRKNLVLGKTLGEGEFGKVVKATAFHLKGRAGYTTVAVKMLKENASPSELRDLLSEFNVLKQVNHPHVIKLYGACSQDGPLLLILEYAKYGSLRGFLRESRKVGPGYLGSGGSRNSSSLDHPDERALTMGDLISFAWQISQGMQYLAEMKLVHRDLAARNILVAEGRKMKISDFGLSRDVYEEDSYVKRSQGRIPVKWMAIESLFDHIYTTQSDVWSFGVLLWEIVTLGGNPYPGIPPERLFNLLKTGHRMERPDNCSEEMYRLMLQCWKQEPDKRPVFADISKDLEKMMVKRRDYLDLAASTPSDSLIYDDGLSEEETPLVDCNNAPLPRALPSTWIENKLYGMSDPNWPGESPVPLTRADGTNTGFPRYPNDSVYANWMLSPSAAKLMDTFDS

Point of comparison: `COc1ccc(-c2nn3ncccc3c2-c2ccnc(Nc3ccc(Cl)c(C(F)(F)F)c3)n2)cc1`, inhibition 2.33%. Against it:
- Nc1ncnc2occ(-c3ccc(NC(=O)Nc4cc(C(F)(F)F)cc(C(F)(F)F)c4)cc3)c12 — higher, 38.4%
- CCn1c(-c2nonc2N)nc2c(N3CCCC3)nccc21 — lower, 0.68%
- CCn1c(-c2nonc2N)nc2cnc(Oc3cccc(NC(=O)c4ccc(OCCN5CCOCC5)cc4)c3)cc21 — higher, 2.37%
- COc1ccccc1Nc1ncc(-c2ccccc2)o1 — higher, 3.68%
- Cc1cccc(-c2n[nH]cc2-c2ccc3ncccc3n2)n1 — lower, -1.82%
- CC1=C(C(=O)Nc2ccc3[nH]ncc3c2)C(c2ccc(F)cc2)NC(=O)N1 (stereo not drawn) — higher, 6.27%
- CCCN1CCC=C(c2ccc(Nc3nc(Nc4ccccc4C(N)=O)c4cc[nH]c4n3)c(C)c2)C1 — higher, 18.6%
- CS(=O)(=O)Nc1ccc(N/C=C2\C(=O)Nc3ccccc32)cc1 — higher, 17.9%
- CCN1CCC(CC(=O)Nc2n[nH]c3nc(-c4cccs4)c(Br)cc23)CC1 — lower, 0.08%
- CS(=O)(=O)CCNCc1ccc(-c2ccc3ncnc(Nc4ccc(OCc5cccc(F)c5)c(C(F)(F)F)c4)c3c2)o1 — lower, 1.9%
- c1cnn2ncc(-c3ccnc(Nc4ccc5c(c4)OCCO5)n3)c2c1 — higher, 5.79%
- CCn1c(-c2nonc2N)nc2cncc(C(=O)N3CC[C@H](N)C3)c21 — higher, 3.46%
- NCc1ccc(-c2nc(-c3ccc(Cl)c(O)c3)c(-c3ccncc3)[nH]2)cc1 — lower, 1.17%
- COc1cc2ncn(-c3cc(OCc4ccccc4C(F)(F)F)c(C(N)=O)s3)c2cc1OC — higher, 10.4%
- COc1ccc(-c2ccncc2)cc1C(N)=O — higher, 2.72%
- Cc1cc(O)cc(C)c1/C=C/c1cncc(-c2nn[nH]n2)c1 — higher, 8.88%
- Nc1nc(-c2ccc3c(c2)C(=Cc2cc(Br)c(O)c(Br)c2)C(=O)N3)cs1 — lower, 1.75%
- COc1cccc(-n2ncc3c(N/N=C/c4cccc(F)c4)ncnc32)c1 — higher, 3.55%
- COC(=O)Nc1nc2cc(Oc3ccc(NC(=O)Nc4cccc(C(=O)O)c4)cc3)ccc2[nH]1 — higher, 2.8%
- Cc1nn(C)c2cc(N(C)c3ccnc(Nc4cccc(S(N)(=O)=O)c4)n3)ccc12 — higher, 5.4%
- COc1cc2ncn(-c3cc(OCc4ccccc4Cl)c(C(N)=O)s3)c2cc1OC — higher, 4.73%
- CC(=O)Nc1cccc(C#Cc2cncnc2Nc2ccc(OCc3cccc(F)c3)c(Cl)c2)n1 — lower, 0.14%
- COc1ccc(COc2ccc(Cc3cnc(N)nc3N)cc2OC)cc1 — higher, 6.53%
- Nc1nc(-c2ccccn2)c(-c2ccc3ncccc3n2)s1 — lower, 1.3%
- CC1=C(C(=O)Nc2ccc3[nH]ncc3c2)C(c2ccc3ccccc3c2)CC(=O)N1 (stereo not drawn) — higher, 12.4%
- COc1ccc(-c2coc3ncnc(N)c23)cc1 — higher, 4.56%
- CS(=O)(=O)CCNCc1nc(-c2ccc3ncnc(Nc4ccc(F)c(Cl)c4)c3c2)cs1 — higher, 5.1%
- O=C1Nc2ccc(C(=O)c3ccco3)cc2C1=Cc1cc(Cl)c(O)c(Cl)c1 — higher, 38.4%
- COc1cc2ncn(-c3cc(O[C@H](C)c4ccccc4Cl)c(C(N)=O)s3)c2cc1OC — higher, 19.5%
- CS(=O)(=O)CCN(CC#N)Cc1ccc(-c2ccc3ncnc(Nc4ccc(OCc5cccc(F)c5)c(Cl)c4)c3c2)o1 — lower, 1.02%
- CC(C)=Cc1cccc2c1/C(=N/Nc1ccc(S(N)(=O)=O)cc1)C(=O)N2 — higher, 16.4%
- CCn1c(-c2nonc2N)nc2c(C#CC(C)(C)O)nc(OC[C@@H](N)c3ccccc3)cc21 — lower, 2.03%

Source: ChEMBL document CHEMBL1961873, “Compounds: GSK PKIS; Assays: Nanosyn kinase panel” (2012)
